Source: PubChem BioAssay AID1159580 (chemical genetic matrix, 2015)
Several values for one entry are separate records, joined by “and”; a condition that tells them apart may be missing. Equal entries are not always repeated. The whole screen tested about 5,500 compounds, of which about 2,000 (36%) were called active. Not shown: some 18% with an inconclusive outcome. Rule as the data show it: active = normalized growth mostly below about 0.91 (no sharp cut-off); inconclusive = no clear call, values can overlap the other calls; inactive = mostly above about 0.92. This is one part of the list.

Experiment: chemical genetic growth profiling, strain panel (AID 1159580);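 also: tested at 20 µM; growth read once vehicle control cultures reached saturation at 30 °C; 1 = growth at the plate median or of vehicle wells; lower values mean less growth of the strain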
Conditions: growth OD

Measured: normalized growth

NNCCc1ccccc1
inactive: S. cerevisiae deletion strains, locus YJR066W, strain TOR1, hits give low values 0.945 | S. cerevisiae deletion strains, locus YJR075W, strain HOC1, hits give low values 0.986 | S. cerevisiae deletion strains, locus YKL009W, strain mrt4, hits give low values 0.995 | S. cerevisiae deletion strains, locus YKL068W, hits give low values 0.986 | S. cerevisiae deletion strains, locus YKL085W, strain MDH1 (second series), hits give low values 0.998 | S. cerevisiae deletion strains, locus YKL085W, strain MDH1, hits give low values 0.998 | S. cerevisiae deletion strains, locus YKL160W, strain elf1, hits give low values 1 | S. cerevisiae deletion strains, locus YKL190W, strain CNB1, hits give low values 0.966 | S. cerevisiae deletion strains, locus YKR001C, strain vps1, hits give low values 0.992 | S. cerevisiae deletion strains, locus YKR026C, strain gcn3, hits give low values 1.01 | S. cerevisiae deletion strains, locus YKR091W, strain srl3, hits give low values 1.01 | S. cerevisiae deletion strains, locus YLL001W, strain dnm1, hits give low values 1 | S. cerevisiae deletion strains, locus YLL026W, hits give low values 1 | S. cerevisiae deletion strains, locus YLL041C, strain sdh2, hits give low values 1 | S. cerevisiae deletion strains, locus YLR027C, strain aat2, hits give low values 1.01 | S. cerevisiae deletion strains, locus YLR039C, strain RIC1, hits give low values 0.897 | S. cerevisiae deletion strains, locus YLR058C, strain SHM2, hits give low values 0.974 | S. cerevisiae deletion strains, locus YLR102C, strain apc9, hits give low values 0.991 | S. cerevisiae deletion strains, locus YLR113W, strain HOG1, hits give low values 0.987 | S. cerevisiae deletion strains, locus YLR221C, strain rsa3, hits give low values 1.01 | S. cerevisiae deletion strains, locus YLR258W, strain gsy2, hits give low values 1.01 | S. cerevisiae deletion strains, locus YLR262C, strain YPT6 (second series), hits give low values 0.969 | S. cerevisiae deletion strains, locus YLR262C, strain YPT6, hits give low values 0.858 | S. cerevisiae deletion strains, locus YLR268W, strain sec22, hits give low values 1.05 | S. cerevisiae deletion strains, locus YLR320W, strain mms22, hits give low values 1.02 | S. cerevisiae deletion strains, locus YLR330W, strain CHS5, hits give low values 0.994 | S. cerevisiae deletion strains, locus YLR342W, strain FKS1 (second series), hits give low values 0.997 | S. cerevisiae deletion strains, locus YLR342W, strain FKS1, hits give low values 1.02 | S. cerevisiae deletion strains, locus YLR357W, strain rsc2, hits give low values 0.969 | S. cerevisiae deletion strains, locus YLR370C, strain arc18, hits give low values 1.01 | S. cerevisiae deletion strains, locus YLR371W, strain rom2, hits give low values 0.966 | S. cerevisiae deletion strains, locus YLR384C, strain iki3, hits give low values 1.01 | S. cerevisiae deletion strains, locus YLR418C, strain cdc73, hits give low values 0.965 | S. cerevisiae deletion strains, locus YML016C, strain PPZ1, hits give low values 0.989 | S. cerevisiae deletion strains, locus YML032C, strain rad52, hits give low values 0.996 | S. cerevisiae deletion strains, locus YML120C, strain ndi1, hits give low values 1.01 | S. cerevisiae deletion strains, locus YML124C, strain tub3, hits give low values 0.986 | S. cerevisiae deletion strains, locus YMR058W, strain fet3, hits give low values 1 | S. cerevisiae deletion strains, locus YMR078C, strain ctf18, hits give low values 0.969 | S. cerevisiae deletion strains, locus YMR125W, strain sto1, hits give low values 0.999 | S. cerevisiae deletion strains, locus YMR129W, hits give low values 1 | S. cerevisiae deletion strains, locus YMR205C, strain PFK2, hits give low values 1.02 | S. cerevisiae deletion strains, locus YMR223W, strain ubp8, hits give low values 0.95 | S. cerevisiae deletion strains, locus YMR231W, strain pep5, hits give low values 1.01 | S. cerevisiae deletion strains, locus YMR263W, strain SAP30, hits give low values 1 | S. cerevisiae deletion strains, locus YMR307W, strain GAS1, hits give low values 1 | S. cerevisiae deletion strains, locus YNL067W, strain RPL9B, hits give low values 0.981 | S. cerevisiae deletion strains, locus YNL071W, strain lat1, hits give low values 1.01 | S. cerevisiae deletion strains, locus YNL128W, strain TEP1, hits give low values 1.01 | S. cerevisiae deletion strains, locus YNL153C, strain GIM3, hits give low values 0.99 | S. cerevisiae deletion strains, locus YNL175C, strain NOP13, hits give low values 1 | S. cerevisiae deletion strains, locus YNL183C, strain NPR1, hits give low values 0.958 | S. cerevisiae deletion strains, locus YNL197C, strain WHI3, hits give low values 0.996 | S. cerevisiae deletion strains, locus YNL209W, strain ssb2, hits give low values 1 | S. cerevisiae deletion strains, locus YNL224C, strain SQS1, hits give low values 0.99 | S. cerevisiae deletion strains, locus YNL233W, strain BNI4, hits give low values 0.999 | S. cerevisiae deletion strains, locus YNL248C, strain rpa49, hits give low values 1.02 | S. cerevisiae deletion strains, locus YNL250W, strain rad50, hits give low values 0.983 | S. cerevisiae deletion strains, locus YNL271C, strain bni1, hits give low values 0.994 | S. cerevisiae deletion strains, locus YNL298W, strain CLA4, hits give low values 0.997 | S. cerevisiae deletion strains, locus YNL307C, strain MCK1, hits give low values 0.987 | S. cerevisiae deletion strains, locus YNL322C, strain KRE1 (second series), hits give low values 1.02 | S. cerevisiae deletion strains, locus YNL322C, strain KRE1, hits give low values 0.988 and 0.996 | S. cerevisiae deletion strains, locus YNR049C, strain mso1, hits give low values 1.01 | S. cerevisiae deletion strains, locus YNR052C, strain pop2, hits give low values 0.991 | S. cerevisiae deletion strains, locus YOL006C, strain TOP1, hits give low values 0.983 | S. cerevisiae deletion strains, locus YOL012C, strain htz1 0.89 | S. cerevisiae deletion strains, locus YOL147C, strain pex11, hits give low values 0.986 | S. cerevisiae deletion strains, locus YOR001W, strain rrp6, hits give low values 1.01 | S. cerevisiae deletion strains, locus YOR061W, strain CKA2, hits give low values 0.964 | S. cerevisiae deletion strains, locus YOR069W, strain VPS5, hits give low values 0.993 | S. cerevisiae deletion strains, locus YOR070C, strain gyp1, hits give low values 1 | S. cerevisiae deletion strains, locus YOR080W, strain dia2, hits give low values 1.01 | S. cerevisiae deletion strains, locus YOR083W, strain WHI5 (second series), hits give low values 1 | S. cerevisiae deletion strains, locus YOR083W, strain WHI5, hits give low values 0.988 | S. cerevisiae deletion strains, locus YOR106W, strain vam3, hits give low values 1.02 | S. cerevisiae deletion strains, locus YOR136W, strain idh2, hits give low values 0.973 | S. cerevisiae deletion strains, locus YOR144C, strain elg1, hits give low values 0.987 | S. cerevisiae deletion strains, locus YOR184W, strain ser1, hits give low values 0.981 | S. cerevisiae deletion strains, locus YOR231W, strain MKK1, hits give low values 0.982 | S. cerevisiae deletion strains, locus YOR265W, strain rbl2, hits give low values 1 | S. cerevisiae deletion strains, locus YOR270C, strain vph1, hits give low values 1.11 | S. cerevisiae deletion strains, locus YOR290C, strain snf2, hits give low values 1 | S. cerevisiae deletion strains, locus YOR316C, strain cot1, hits give low values 0.984 | S. cerevisiae deletion strains, locus YPL051W, strain arl3, hits give low values 1.01 | S. cerevisiae deletion strains, locus YPL078C, strain atp4, hits give low values 1 | S. cerevisiae deletion strains, locus YPL106C, strain sse1, hits give low values 0.977 | S. cerevisiae deletion strains, locus YPL240C, strain hsp82, hits give low values 1 | S. cerevisiae deletion strains, locus YPL241C, strain CIN2, hits give low values 0.994 | S. cerevisiae deletion strains, locus YPL256C, strain CLN2, hits give low values 0.958 | S. cerevisiae deletion strains, locus YPR119W, strain clb2, hits give low values 0.981 | S. cerevisiae deletion strains, locus YPR141C, strain kar3, hits give low values 0.968 | S. cerevisiae deletion strains, locus YPR163C, strain tif3, hits give low values 0.989 | S. cerevisiae deletion strains, locus YPR167C, strain met16, hits give low values 0.985 | S. cerevisiae deletion strains, strain wtn01, hits give low values 0.992 | S. cerevisiae strains, strain wild type, hits give low values 0.981
